Results: PubChem BioAssay (NCATS)
Records with an inconclusive call do not appear. Entries that show only a call come without a potency. Activity calls are given as the source filed them. The call rests on the fitted dose curve; in most records, active means well fitted curve in the direction sought with a large enough effect; inconclusive means small, poorly fitted or top-dose-only effect, or another doubt; inactive means no such curve, though single readings can be large; an effect the other way counts as inactive or inconclusive.

Biological target: Rap guanine nucleotide exchange factor 3 (Homo sapiens) (UniProt O95398)
Sequence (O95398 whole entry, looked up): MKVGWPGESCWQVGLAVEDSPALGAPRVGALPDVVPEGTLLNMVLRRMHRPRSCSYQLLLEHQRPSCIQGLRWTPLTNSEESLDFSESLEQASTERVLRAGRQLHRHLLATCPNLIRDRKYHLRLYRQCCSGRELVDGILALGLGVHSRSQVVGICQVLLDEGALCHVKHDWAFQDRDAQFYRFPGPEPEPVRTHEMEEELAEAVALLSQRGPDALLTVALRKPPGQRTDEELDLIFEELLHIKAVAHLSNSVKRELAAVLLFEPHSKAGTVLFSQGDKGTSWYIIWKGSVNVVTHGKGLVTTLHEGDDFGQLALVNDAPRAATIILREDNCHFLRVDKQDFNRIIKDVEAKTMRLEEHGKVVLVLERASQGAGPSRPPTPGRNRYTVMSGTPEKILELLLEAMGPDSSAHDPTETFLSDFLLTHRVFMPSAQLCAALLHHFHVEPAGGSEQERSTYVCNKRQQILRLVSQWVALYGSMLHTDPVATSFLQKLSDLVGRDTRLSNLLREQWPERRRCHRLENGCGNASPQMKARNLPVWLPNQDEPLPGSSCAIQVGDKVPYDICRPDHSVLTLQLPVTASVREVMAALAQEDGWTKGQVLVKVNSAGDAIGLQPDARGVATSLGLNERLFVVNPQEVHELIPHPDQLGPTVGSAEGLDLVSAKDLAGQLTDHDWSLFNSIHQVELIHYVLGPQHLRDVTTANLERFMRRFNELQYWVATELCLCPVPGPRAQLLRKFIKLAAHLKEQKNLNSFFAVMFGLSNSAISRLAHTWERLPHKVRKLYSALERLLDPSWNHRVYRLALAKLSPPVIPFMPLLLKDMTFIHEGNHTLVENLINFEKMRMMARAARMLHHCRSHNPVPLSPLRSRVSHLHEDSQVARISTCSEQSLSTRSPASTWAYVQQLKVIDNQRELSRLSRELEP
Assay: Confirmatory qHTS for antagonist of cAMP-regulated guanine nucleotide exchange factor 3 (EPAC1) (AID 1645880); further: nearly all actives have a fitted effect of over 55% in size; further: potency means the concentration at half of the fitted maximal effect
Conditions: EPAC1 Rap1B-BODIPY-GDP exchange, fluorescence; series mostly up to 115 µM
Outline: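 Nucleotide exchange uses 100 nM EPAC1, 250 nM RAP1B-BODIPY-GDP and 50 uM GDP, with compounds in a concentration-titration series. After 5 min at room temperature, fluorescence (480 nm ex/540 nm em) is read every 5 min for 30 min. Data are normalized to control ATA and DMSO.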

| SMILES | Potency |
| --- | --- |
| C/C=C(/C(=C/C)c1ccc(O)cc1)c1ccc(O)cc1 | inactive |
| C[n+]1c2cc(N)ccc2cc2ccc(N)cc21 (tested in a mixture with another compound) | inactive |
| O=C(Nc1ccc(Oc2ccc(Cl)cc2)c(Cl)c1)c1cc(I)cc(I)c1O | 30.1 µM (active) |
| CC(=O)Oc1ccc2c(c1)CC[C@@H]1[C@@H]2CC[C@]2(C)[C@@H](O)CC[C@@H]12 | inactive |
| c1ccc(-c2ccc(C(c3ccccc3)n3ccnc3)cc2)cc1 (stereo unspecified) | inactive |
| COc1cccc2c1C(=O)c1c(O)c3c(c(O)c1C2=O)C[C@@](O)(C(C)=O)C[C@@H]3O[C@H]1C[C@H](N)[C@H](O)[C@H](C)O1 | inactive |
| CC1=C(C(=O)OC(C)C)C(c2cccc([N+](=O)[O-])c2)C(C(=O)OC2CN(C(c3ccccc3)c3ccccc3)C2)=C(N)N1 (stereo unspecified) | inactive |

Biological target: Rap guanine nucleotide exchange factor 3 (Homo sapiens) (UniProt O95398)
Assay: Confirmatory qHTS for agonist of cAMP-regulated guanine nucleotide exchange factor 3 (EPAC1) (AID 1645881);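 further: EPAC1 catalysed release of BODIPY-GDP from Rap1B seen as fluorescence loss; nearly all actives have a fitted effect of over 75% in size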
Conditions: EPAC1 Rap1B BODIPY-GDP exchange fluorescence, 100% = cAMP control response; series mostly up to 154 µM

| SMILES | outcome |
| --- | --- |
| C/C=C(/C(=C/C)c1ccc(O)cc1)c1ccc(O)cc1 | inactive |
| O=C(Nc1ccc(Oc2ccc(Cl)cc2)c(Cl)c1)c1cc(I)cc(I)c1O | inactive |
| CC(=O)Oc1ccc2c(c1)CC[C@@H]1[C@@H]2CC[C@]2(C)[C@@H](O)CC[C@@H]12 | inactive |
| c1ccc(-c2ccc(C(c3ccccc3)n3ccnc3)cc2)cc1 (stereo unspecified) | inactive |
| COc1ccc(/C=C/C(=O)c2ccc(OC)cc2OC)cc1 | inactive |
| COc1cccc2c1C(=O)c1c(O)c3c(c(O)c1C2=O)C[C@@](O)(C(C)=O)C[C@@H]3O[C@H]1C[C@H](N)[C@H](O)[C@H](C)O1 | inactive |
| CC1=C(C(=O)OC(C)C)C(c2cccc([N+](=O)[O-])c2)C(C(=O)OC2CN(C(c3ccccc3)c3ccccc3)C2)=C(N)N1 (stereo unspecified) | inactive |

Biological target: Rap guanine nucleotide exchange factor 4 (Homo sapiens) (UniProt Q8WZA2)
Sequence (Q8WZA2 whole entry, looked up): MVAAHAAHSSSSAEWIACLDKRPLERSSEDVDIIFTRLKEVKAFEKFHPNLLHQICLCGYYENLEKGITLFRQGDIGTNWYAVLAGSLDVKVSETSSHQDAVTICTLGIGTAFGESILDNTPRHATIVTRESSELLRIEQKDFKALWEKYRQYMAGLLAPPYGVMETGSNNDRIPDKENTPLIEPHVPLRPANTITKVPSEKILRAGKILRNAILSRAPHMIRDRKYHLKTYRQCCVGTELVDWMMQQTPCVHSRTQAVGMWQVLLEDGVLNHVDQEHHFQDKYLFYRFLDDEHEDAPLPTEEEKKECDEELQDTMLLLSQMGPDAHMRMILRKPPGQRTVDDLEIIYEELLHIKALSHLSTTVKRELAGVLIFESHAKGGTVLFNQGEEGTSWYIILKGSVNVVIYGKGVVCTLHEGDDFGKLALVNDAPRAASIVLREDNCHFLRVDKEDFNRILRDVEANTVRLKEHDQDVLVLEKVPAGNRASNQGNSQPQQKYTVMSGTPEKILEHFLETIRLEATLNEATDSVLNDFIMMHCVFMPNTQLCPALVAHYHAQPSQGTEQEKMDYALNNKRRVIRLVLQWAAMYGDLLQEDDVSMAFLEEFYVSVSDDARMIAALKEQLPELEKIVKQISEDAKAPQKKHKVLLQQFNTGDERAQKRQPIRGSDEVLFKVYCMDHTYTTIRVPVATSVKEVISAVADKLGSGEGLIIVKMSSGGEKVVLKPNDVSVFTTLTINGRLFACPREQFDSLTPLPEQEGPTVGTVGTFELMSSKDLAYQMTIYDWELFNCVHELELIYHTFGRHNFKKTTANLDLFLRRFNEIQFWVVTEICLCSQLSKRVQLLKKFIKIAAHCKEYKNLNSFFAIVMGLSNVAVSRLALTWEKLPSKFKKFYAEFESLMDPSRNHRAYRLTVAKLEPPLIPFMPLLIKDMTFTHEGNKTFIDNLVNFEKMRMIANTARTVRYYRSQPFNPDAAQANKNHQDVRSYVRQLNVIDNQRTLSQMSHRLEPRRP
Assay: Confirmatory qHTS for agonist of cAMP-regulated guanine nucleotide exchange factor 4 (EPAC2) (AID 1645884);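 further: nucleotide exchange releases bodipy-GDP from Rap1 and this lowers its fluorescence; nearly all actives have a fitted effect of over 65% in size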
Conditions: EPAC2 GEF activity, Rap1B-BODIPY-GDP fluorescence; series mostly up to 154 µM

| SMILES | Potency |
| --- | --- |
| C/C=C(/C(=C/C)c1ccc(O)cc1)c1ccc(O)cc1 | inactive |
| O=C(Nc1ccc(Oc2ccc(Cl)cc2)c(Cl)c1)c1cc(I)cc(I)c1O | inactive |
| CC(=O)Oc1ccc2c(c1)CC[C@@H]1[C@@H]2CC[C@]2(C)[C@@H](O)CC[C@@H]12 | inactive |
| c1ccc(-c2ccc(C(c3ccccc3)n3ccnc3)cc2)cc1 (stereo unspecified) | inactive |
| COc1ccc(/C=C/C(=O)c2ccc(OC)cc2OC)cc1 | inactive |
| COc1cccc2c1C(=O)c1c(O)c3c(c(O)c1C2=O)C[C@@](O)(C(C)=O)C[C@@H]3O[C@H]1C[C@H](N)[C@H](O)[C@H](C)O1 | inactive |
| CC1=C(C(=O)OC(C)C)C(c2cccc([N+](=O)[O-])c2)C(C(=O)OC2CN(C(c3ccccc3)c3ccccc3)C2)=C(N)N1 (stereo unspecified) | inactive |
